Among all 1,400 compounds or so, about 100 (7.1%) were called active. These entries were drawn from the full list. Measured potencies and affinities stand elsewhere. A number with no mark means an inactive call. The rule behind the calls is not given here.
Assay: viability loss in Vero cells – cell-based, plate reader, cherry-pick samples, cytotoxicity control, dose response (AID 687020);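 note: compounds incubated with cells for three days before luminescence read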
Settings: series mostly up to 19.5 µM; activity change, negative = toxicity: at the top concentration

| SMILES | activity change, negative = toxicity |
| --- | --- |
| COc1cccc(CC(=O)OCC(=O)Nc2nnc(-c3ccccc3)o2)c1 | 2.48% |
| COc1ccc(C(CNC(=O)CCNC(=O)c2ccc(Br)cc2)N2CCOCC2)cc1 (stereo not drawn) | -7.55% |
| COc1ccc(C(CNS(=O)(=O)c2ccc(NC(C)=O)c(OC)c2)N2CCCC2)cc1 (stereo not drawn) | -23.7% |
| CCCCN1C(N)=NC[C@@H]1C(C)O (stereo partly drawn) | -16.1% |
| O=C(COc1ccccc1)NCC(=O)N/N=C/c1ccc(Br)cc1 | 3.21% |
| O=C(CCn1cncn1)N1CCCC(N2CCN(c3ccc(F)cc3)CC2)C1 (stereo not drawn) | -15.2% |
| O=C(c1cc(C2CC2)on1)N1CCCC(N2CCN(c3cccc(C(F)(F)F)c3)CC2)C1 (stereo not drawn) | 3.52% |
| CCN(CC)CC(=O)N1CCCC(N2CCN(c3cccc(C(F)(F)F)c3)CC2)C1 (stereo not drawn) | -15.9% |
| C[C@@H]1CCCCO[C@H](CN(C)Cc2ccc(Cl)c(Cl)c2)[C@H](C)CN([C@@H](C)CO)C(=O)c2cc(NC(=O)c3ccccc3)ccc2O1 | -5.49% [at 21 µM] |
| O=C(c1ccc2nccnc2c1)N1CCN(c2ccccc2)CC1 | -11.1% |
| O=C(c1cccc(-c2cccc3nccn23)c1)N1CCOCC1 | 5.83% |
| CCCCCCCCN1C(=O)[C@H](CC(=O)NCCC(C)C)C[C@@]2(C(=O)OCC)CCCC=C12 | -10.3% |
| CCN1CCN(c2ccc(S(=O)(=O)N3CCCCC3)cc2NC(=O)c2ccc(C)c(C)c2)CC1 | -1.07% |
| Cn1c(=O)n(C)c2cc(N3CCOCC3)c(NC(=O)c3ccc(F)cc3)cc21 | -1.46% |
| CNC[C@@H]1OCCCC[C@H](C)Oc2ccc(NS(C)(=O)=O)cc2C(=O)N([C@@H](C)CO)C[C@@H]1C | 7.65% |
| C=CCc1ccc(OCCCNCc2ccccc2)c(OC)c1 | 4.77% |
| CCc1cccc(OCCN2CCCC2)c1 | 7.48% |
| Cc1cccc(OCCCN2CCC(C(O)(c3ccccc3)c3ccccc3)CC2)c1 | -11.6% |
| CN1CCN(CCOc2ccc(-c3ccccc3)cc2)CC1 | -3.13% |
| c1ccc(-c2ccc(OCCN3CCOCC3)cc2)cc1 | -30.8% |
| COc1ccccc1CN1CCCC(N2CCN(c3ccccc3OC)CC2)C1 (stereo not drawn) | -25.9% |
| CCc1cc2c(=O)[nH]c(COC)nc2s1 | -6.45% |
| CN(C(=O)COC(=O)c1ccc(S(=O)(=O)N2CCOCC2)cc1)c1ccccc1 | -15.2% |
| COc1ccc(CNC(=O)C2CC(c3ccc(C(F)(F)F)cc3)=NO2)cc1 (stereo not drawn) | -24.9% |
| COC(=O)[C@@H]1C[C@H]2CC[C@H](O)C[C@H]2N1Cc1ccc(C(F)(F)F)cc1 | -4.52% |

| SMILES | activity change, negative = toxicity |
| --- | --- |
| Nc1cccc(O)c1 | -6.53% |
| COc1cc(CNc2nccn3ccnc23)cc(OC)c1 | -9.02% |
| CCc1ccc(OCC(O)CN2CCN(c3ccccc3)CC2)cc1 (stereo not drawn) | -5.9% |
| NC(=O)C1CCN(CC(O)COc2ccc(-c3ccccc3)cc2)CC1 (stereo not drawn) | -5.66% |
| COCC#Cc1ccc2c(c1)O[C@@H](CN(C)C(=O)Nc1ccccc1F)[C@H](C)CN([C@@H](C)CO)S2(=O)=O | 0.743% |
| C[C@H]1CN([C@@H](C)CO)C(=O)Cc2cc(NC(=O)CCCCCC(=O)Nc3ccccc3N)ccc2O[C@H]1CN(C)Cc1ccc(C(F)(F)F)cc1 | 1.41% [at 21 µM] |
| CC1(C(=O)NS(=O)(=O)c2ccccc2C(F)(F)F)CCN1C(=O)CCc1ccccc1 (stereo not drawn) | -2.6% |
| O=C(NNc1c(F)c(F)cc(F)c1F)C1CCN(S(=O)(=O)c2ccccc2F)CC1 | -10.5% |
| C[C@H](CO)N1C[C@H](C)[C@H](CN(C)C(=O)Nc2cccc3ccccc23)OCCCC[C@H](C)Oc2ccc(NS(=O)(=O)c3cn(C)cn3)cc2C1=O | 0.574% |
| COc1ccc(C(C)NC(=O)c2ccccc2Cl)cc1OC (stereo not drawn) | 1.27% |
| CCS(=O)(=O)Nc1ccc(C(=O)NCCSc2ccccc2)cc1 | -8.4% |
| COc1ccccc1N(CC(=O)N1CCCC1)S(=O)(=O)c1ccc(C)cc1 | -2.96% |
| COc1ccc(C(=O)N2CCN(C3CCCCC3)CC2)cc1OC | -10.2% |
| COc1ccc(OC)c(-c2cc(C(=O)NC3CCCC3)c3ccccc3n2)c1 | -9.23% |
| Cc1cc(N2CCN(C)CC2)n2nc(-c3ccc(Cl)cc3)nc2n1 | -1.64% |
| COc1ccc(-c2nc(NCCCN(C)C)c3ccccc3n2)cc1 | -20.6% |
| COc1ccc2nc(NN=Cc3cccc(C)n3)cc(C)c2c1 | -10.1% |
| C[C@@H]1CN([C@H](C)CO)C(=O)c2cc(NC(=O)c3ccccc3)ccc2O[C@@H](C)CCCCO[C@@H]1CN(C)Cc1ccc(C(=O)O)cc1 | -0.937% |
| C[C@@H]1CCCCO[C@@H](CN(C)Cc2ccc(C(=O)O)cc2)[C@H](C)CN([C@H](C)CO)C(=O)c2cc(NC(=O)c3ccccc3)ccc2O1 | -7.9% |
| Cc1ccc(CN(C)c2ccc(S(=O)(=O)N3CCCC3)cn2)cc1 | -3.39% |
| COc1cc(C(=O)NCc2cccc(Cl)c2)ccc1OCC(=O)N1CCOCC1 | 2.08% |
| COc1ccc(C(=O)NCCOc2cccc(Oc3ccccc3)c2)cc1OC | -17.2% |
| O=C(C[C@@H]1CC[C@@H]2[C@H](COC[C@H](O)CN2Cc2cccc(Cl)c2)O1)N1CCOCC1 | -2.6% |
| COC(=O)C1=C(C)N(Cc2cccc(C(F)(F)F)c2)C(=NCC2CC2)NC1c1ccc(F)cc1 (stereo not drawn) | -0.751% |
| C[C@@H]1CN([C@@H](C)CO)C(=O)c2cc(NS(=O)(=O)c3ccc(F)cc3)ccc2O[C@@H](C)CCCCO[C@@H]1CN(C)C(=O)CCCN(C)C | -2.95% |

| SMILES | activity change, negative = toxicity |
| --- | --- |
| CCOC(=O)Nc1ccc(N2CCOCC2)c(S(=O)(=O)N2CCOCC2)c1 | -7.3% |
| O=C(CC1NCCN(Cc2ccccc2)C1=O)Nc1ccccc1 (stereo not drawn) | -3.62% |
| CCCCN1C[C@H](Cc2ccccc2)[C@@H](CC(=O)Nc2ccccc2)C1=O | -6.93% |
| Cc1ccc(S(=O)(=O)N(c2nc(NC(C)C)nc(NC(C)C)n2)n2cnnc2)cc1 | -22% |
| C=CCOc1ccccc1OCC(O)CNC(C)C (stereo not drawn) | 4.09% |
| N#C[C@@H]1[C@H](c2ccc(C#Cc3ccccc3F)cc2)[C@H](CO)N1C(=O)C1CCC1 | -7.04% |
| CC(C)CCn1c2ccccc2c2cc(CC(N)=O)ccc21 | -9.09% |
| CC1(Cc2cccc(F)c2)C(=O)Nc2ccc(-c3cccnc3)cc21 (stereo not drawn) | 2.56% |
| O=C(Nc1ccc2nc3n(c(=O)c2c1)CCCC3)c1ccccc1F | -0.515% |
| COc1cc(OC)cc(C(=O)Nc2ccc3nc4n(c(=O)c3c2)CCCC4)c1 | -1.48% |
| CC(C)(C)c1ccc(C(=O)Nc2ccc3c(c2)C(=O)NC3=O)cc1 | -3.44% |
| CC(NC(=O)c1ccccc1)C(=O)OCn1nnc2ccccc2c1=O (stereo not drawn) | 2.95% |
| CCCc1nc2ccccc2n1C(C)C(=O)NC(C)(C)C (stereo not drawn) | -9.03% |
| Cc1cc(C)cc(NC(=O)Cn2nnc(C(=O)NCc3cccs3)c2N)c1 | -0.976% |
| CN(C)CCCN1c2ccccc2Sc2ccc3ccccc3c21 | -27.7% |
| CC(C)NC(=O)Nc1ccc2c(c1)C(=O)N([C@H](C)CO)C[C@H](C)[C@H](CN(C)CC1CC1)OCCCC[C@@H](C)O2 | -0.509% |
| CCCN1[C@H](C(=O)NCC(F)(F)F)[C@@H](CO)[C@@H]2Cn3c(ccc(-c4ccccc4)c3=O)[C@@H]21 | -4.76% |
| CCOC(=O)c1ccc(NC(=O)c2nc[nH]c2C(=O)NC[C@H](C)O)cc1 | -3.85% |
| C[C@H](CO)N1C[C@H](C)[C@@H](CN(C)S(C)(=O)=O)Oc2ccc(NC(=O)Nc3ccccc3)cc2C1=O | -2.06% |
| CCN(C)C1CN(Cc2cn(Cc3ccccc3)nn2)S(=O)(=O)C1 (stereo not drawn) | 2.96% |
| Cc1ccc(Cn2cc(CN3CC(N4CCSCC4)CS3(=O)=O)nn2)cc1 (stereo not drawn) | -18.6% |
| COc1ccc(-c2cnc3n2CCCCC3)cc1 | -10.8% |
| CC(=O)N1CCN(C(=O)COC(=O)COc2c(C)cc(C)cc2C)CC1 | -0.176% |
| Cc1ccc(S(=O)(=O)N2CCOCC2)cc1NC(=O)CN(C)CC(=O)Nc1cccc(F)c1 | -8.86% |
| COc1cccc(NC(=O)CN(C)C(=O)Cc2ccc3c(c2)OCCO3)c1 | -3.6% |

| SMILES | activity change, negative = toxicity |
| --- | --- |
| COC(=O)c1cn(C(=O)c2ccc(OC)c(OC)c2)c2ccccc12 | -6.84% |
| COc1ccc(COC(=O)C2=C(C)NC(=O)NC2c2ccccc2F)cc1 (stereo not drawn) | -12.5% |
| N#CC[C@H](c1ccccc1)N1CCN(Cc2ccccc2)CCC1=O | -10% |
| CC(C)C[C@@H](COc1ccccc1)N1CCN(CCc2ccccc2)CCC1=O | -23.9% |
| CCCN1CCC(=O)N([C@H](CSc2ccccc2)Cc2ccccc2)CC1 | -25.2% |
| CCN(CC)C(=O)C1CCN(Cc2ccc(OCc3ccccc3)cc2)CC1 | -30.8% |
| Cc1noc(C)c1NC(=O)Nc1ccc2c(c1)CC(=O)N([C@@H](C)CO)C[C@H](C)[C@@H](CN(C)C(=O)Nc1ccccc1)O2 | 6.21% |
| CCOc1ccc2[nH]cc(S(=O)(=O)c3ccc(C)cc3)c(=O)c2c1 | -24.2% |
| O=C(Oc1ccccc1)c1ccccc1C(=O)Oc1ccccc1 | -7.5% |
| COc1ccc(NC(=O)c2cc3ccccc3cc2O)cc1 | 6.74% |
| COc1ccc(N2CCN(CC(O)COc3ccc(F)cc3)CC2)cc1 (stereo not drawn) | -1.99% |
| Clc1cc(Br)ccc1OCCCn1ccnc1 | -4.92% |
| Clc1cc(Br)ccc1OCCOCCN1CCCC1 | -12.9% |
| N#CCc1ccc(NC(=O)c2cc(S(=O)(=O)N3CCOCC3)ccc2Cl)cc1 | 4.07% |
| COc1ccc(-c2cc(N3C(=O)Nc4ccccc4N3O)n[nH]2)cc1OC | -3.7% |
| CCNC(=O)N(C)C[C@H]1N[C@@](CC)(C(=O)OC)[C@H]2C(=O)N(Cc3ccccc3)C(=O)[C@@H]12 | 3.78% |
| Cc1ccccc1N1Cc2ccccc2C1=O | -17.1% |
| CN1CCN(S(=O)(=O)c2cccs2)CC1 | -29.2% |
| O=C(NCc1ccc(Cl)c(Cl)c1)c1cc(C2CCCCN2C(=O)OCCF)on1 (stereo not drawn) | -31.1% |
| Cc1ccc(F)cc1C(=O)N1CCCCC1c1cc(C(=O)NC(C)C)no1 (stereo not drawn) | -4.27% |
| COC(=O)N1CCCCC1c1cc(C(=O)Nc2ccccc2Cl)no1 (stereo not drawn) | -0.256% |
| COc1ccc(S(=O)(=O)N2CCCCC2c2cc(C(=O)Nc3ccccc3)no2)cc1 (stereo not drawn) | -19.9% |
| Cc1ccc(NC(=O)C2CCN(S(C)(=O)=O)CC2)cc1Cl | -5.63% |
